From PubChem BioAssay AID2314 (National Center for Advancing Translational Sciences (NCATS), 2010)
Screen size: about 300,000 compounds; about 37,000 (12%) were called active. The sample as a whole holds a higher share of actives than the screen did. Unmarked numbers belong to inactive results. No stated cut-off is given here; in the data, active means max response mostly above about 13% (no sharp cut-off); inactive means mostly below about 14%.

Assay: Cycloheximide Counterscreen for Small Molecule Inhibitors of Shiga Toxin; further: read at 38.3 µM for the half of the compounds with a filed dose; 0% is about no effect
Conditions: cell reporter, cycloheximide protein synthesis inhibition counterscreen; hits give high values
With `CN(C)c1ccc(C(=S)N2CCN(C(=S)Nc3ccc(Cl)cc3)CC2)cc1` the max response was -2.08%.
With `COc1ccc(C(=O)O/N=C(\N)c2ccccn2)cc1[N+](=O)[O-]` the max response was 59.4% (active).
In the case of `O=C1CSC(=S)N1c1ccc(Cl)c(Cl)c1`, the max response is reported as 3.61%.
In the case of `CN(CC(=O)N1CCN(c2ccccc2)CC1)S(=O)(=O)c1cccs1`, the max response is reported as 29% (active).
`COc1ccc(/C=C/C(=O)OCC(=O)Nc2cccc(Oc3ccccc3)c2)c(OC)c1` gave a max response of -2%.
In the case of `COc1ccc(C)cc1Nc1n[n+](-c2ccccc2)c(-c2cccc(Cl)c2Cl)s1`, the max response is reported as -1.46%.
For `O=C(Oc1ccc(Br)cc1C(=S)N1CCOCC1)c1cccc([N+](=O)[O-])c1`, the max response was -2.16%.
With `O=C(c1cccs1)N1CCC(c2nc3ccccc3s2)CC1` the max response was -1.42%.
For `Cc1ccc(OCCCCN2CCCCC2)c(Br)c1`, the max response was 10.9%.
`Cc1nc2ccc(C(=O)N3CCN(c4ccccc4)CC3)cc2s1` showed a max response of -1.5%.
`Cc1cc(C)cc(NS(=O)(=O)c2ccc(F)cc2)c1` gave a max response of -2.02%.
Work on `Cc1nc(C)c(-c2nnc(-c3cccc(S(=O)(=O)N(C)C)c3)o2)cc1C(=O)NN` yielded a max response of -1.43%.
Molecule `CCC(Oc1ccccc1C)C(=O)Nc1ccc(S(=O)(=O)Nc2cc(C)on2)cc1` (stereo unspecified) has a max response of -7.98%.
Work on `COc1ccc(C2CC(c3ccccc3)=NN2C(=O)c2ccc(Cl)c([N+](=O)[O-])c2)cc1` (stereo unspecified) yielded a max response of 12.9%.
In the case of `O=C(NCC1COc2ccccc2O1)C1(c2ccccc2)CCCC1` (stereo unspecified), the max response is reported as -2.77%.
For `Cc1cccc(N(CC(=O)N2CCOCC2)S(C)(=O)=O)c1`, the max response was -1.89%.
Work on `COc1cccc(NC(=O)CN2CCN(CC(=O)Nc3ccccc3Cl)CC2)c1` yielded a max response of -0.686%.
Molecule `COc1ccc(N2CC(C(=O)NCCS(=O)(=O)N3CCN(c4ccccc4)CC3)CC2=O)cc1` (stereo unspecified) has a max response of 5.23%.
For `CCOCCCNC(=O)c1ccc(CS(=O)(=O)c2cccc(C(F)(F)F)c2)o1`, the max response was -3%.
`CC(C)OC(=O)CN1C(=O)c2ccccc2C1=O` gave a max response of 0.757%.
In the case of `Cc1cccc(NC(=O)Cc2ccc(Br)cc2)n1`, the max response is reported as 33.4% (active).
With `CC(C)(C)c1cc(NC(=O)NN2CCOCC2)nn1-c1c(Cl)cc(Cl)cc1Cl` the max response was 6.4%.
With `Cc1ccc(-c2nc(C#N)c(NCCCn3ccnc3)o2)cc1` the max response was 16.7% (active).
In the case of `CCN(CC)C(=O)c1sc2nc(-c3ccccc3)ccc2c1N`, the max response is reported as 63.5% (active).
Work on `Cc1cc(C=O)c(C)n1-c1ccc(NC2CCCCC2)c([N+](=O)[O-])c1` yielded a max response of 6.55%.
Molecule `CCCCC(O)(CCCC)C(=O)NN(C(=O)CCl)c1ccccc1` has a max response of 4.18%.
Work on `OCCNCc1cccc(OCc2ccccc2Cl)c1` yielded a max response of -3.04%.
For `O=C(Nc1ccccc1)c1ccc2c(c1)OCO2`, the max response was 29% (active).
For `CC(=O)N1c2ccc(S(=O)(=O)NCCC(=O)N(C)C3CCCCC3)cc2CC1C` (stereo unspecified), the max response was 10.2%.
For `CCOC(=O)c1c(S(=O)(=O)NCC(=O)Nc2ccc(C)cc2)c(C)n(C)c1C`, the max response was -0.626%.
In the case of `O=C(Nc1nnc(C2CC2)s1)c1ccccn1`, the max response is reported as 34.9% (active).
In the case of `Cc1cc(NC(=O)CSc2nc3cc(Cl)ccc3c(=O)n2Cc2ccco2)no1`, the max response is reported as 1.42%.
`Cc1ccccc1C(=O)OC1OC(=O)C(Cl)=C1Nc1ccccc1` (stereo unspecified) gave a max response of 0.412%.
In the case of `COc1cccc(OCCCN2CCCCCC2)c1`, the max response is reported as 10.5%.
In the case of `O=C(NCCc1c[nH]c2ccccc12)c1cc2ccccc2oc1=O`, the max response is reported as 52.8% (active).
`COc1cccc(/C=C2\Sc3ccc(C(=O)NCC4CCCO4)cc3N(C)C2=O)c1` (stereo unspecified) gave a max response of 6.25%.
`CCc1ccc2[nH]c(=O)c(Cc3ccccc3)c(O)c2c1` showed a max response of 0.407%.
With `C=CCN1C(=O)NC(=O)/C(=C/c2ccc(OCC(=O)Nc3ccc(C)cc3)cc2)C1=O` the max response was 14.5% (active).
In the case of `Cc1ccc(S(=O)(=O)N(CC(O)CN2CCCCC2)c2cccc([N+](=O)[O-])c2)cc1` (stereo unspecified), the max response is reported as -3.71%.
In the case of `CC(C)Cc1cc(C(=O)Nc2cc(Br)ccc2O)no1`, the max response is reported as 31.8% (active).
`COc1ccc(C(=O)NC2(C(F)(F)F)NC(=O)N(CCCc3ccccc3)C2=O)c(OC)c1OC` (stereo unspecified) gave a max response of 10.5%.
In the case of `CCN(CC)CCOCCOc1ccc(Cl)c2ccccc12`, the max response is reported as -2.87%.
`O=C(COC(=O)c1cc2c(s1)CCCC2)NCc1ccccc1Cl` showed a max response of -0.034%.
With `Cc1ccccc1/[N+]([O-])=C/c1ccncc1` the max response was 9.27%.
In the case of `COc1ccc(NC(=S)N2N=CCC2c2ccccc2)cc1` (stereo unspecified), the max response is reported as 36.2% (active).
Molecule `C=CCOc1ccc(/C=C2/C(=O)ON=C2C)cc1OCC` has a max response of -0.862%.
